Screening results deposited in PubChem by National Center for Advancing Translational Sciences (NCATS).
Hits are enriched below; roughly 12% of the tested compounds scored in any of these assays.
L3MBTL1 inh – qHTS Assay for the Inhibitors of L3MBTL1; Potency, µM (series often up to 57.1 µM), hits mostly inhibitors; AlphaScreen L3MBTL1–H3K9me1 peptide binding; 230,000 tested, 0.66% active; Lethal(3)malignant brain tumor-like protein 1 (Homo sapiens), Q9Y468; further: nearly all actives have a fitted effect of over 60% in size
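AlphaScreen proximity signal between nickel-chelate acceptor and streptavidin donor beads (final 10 ug/mL) reports binding of 50 nM L3MBTL1 to 75 nM biotin-H3 K9me1 peptide; complex incubated with compounds 30 min at room temperature; cefsulodin titration as control.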
BAZ2B block – qHTS Assay for Inhibitors of BAZ2B | Potency, µM (titrated, usually from 114 µM), most hits filed as inhibitors | AID 504333, 2011 | AlphaScreen BAZ2B-H3K14Ac peptide displacement | 360,000 tested, 4.4% active; further: nearly all actives have a fitted effect of over 60% in size
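AlphaScreen displacement of biotin-H3(5-23)K14Ac peptide (50 nM final) from BAZ2B (50 nM final) in PBS pH 7.4, 0.01% Tween-20; complex preformed 30 min RT, then compounds (top 110 uM) 30 min RT, beads 20 min dark.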
JMJD2A Tudor – qHTS Assay for Inhibitors of JMJD2A-Tudor Domain; AlphaScreen JMJD2A-Tudor / H3K4me3 peptide binding; Lysine-specific demethylase 4A (Homo sapiens), O75164; Potency, µM (highest dose often 114 µM), most hits filed as inhibitors; 390,000 tested, 4.4% active; AID 504339, 2011; further: nearly all actives have a fitted effect of over 50% in size
Target sequence (O75164 whole entry, looked up, the tested form may be a part): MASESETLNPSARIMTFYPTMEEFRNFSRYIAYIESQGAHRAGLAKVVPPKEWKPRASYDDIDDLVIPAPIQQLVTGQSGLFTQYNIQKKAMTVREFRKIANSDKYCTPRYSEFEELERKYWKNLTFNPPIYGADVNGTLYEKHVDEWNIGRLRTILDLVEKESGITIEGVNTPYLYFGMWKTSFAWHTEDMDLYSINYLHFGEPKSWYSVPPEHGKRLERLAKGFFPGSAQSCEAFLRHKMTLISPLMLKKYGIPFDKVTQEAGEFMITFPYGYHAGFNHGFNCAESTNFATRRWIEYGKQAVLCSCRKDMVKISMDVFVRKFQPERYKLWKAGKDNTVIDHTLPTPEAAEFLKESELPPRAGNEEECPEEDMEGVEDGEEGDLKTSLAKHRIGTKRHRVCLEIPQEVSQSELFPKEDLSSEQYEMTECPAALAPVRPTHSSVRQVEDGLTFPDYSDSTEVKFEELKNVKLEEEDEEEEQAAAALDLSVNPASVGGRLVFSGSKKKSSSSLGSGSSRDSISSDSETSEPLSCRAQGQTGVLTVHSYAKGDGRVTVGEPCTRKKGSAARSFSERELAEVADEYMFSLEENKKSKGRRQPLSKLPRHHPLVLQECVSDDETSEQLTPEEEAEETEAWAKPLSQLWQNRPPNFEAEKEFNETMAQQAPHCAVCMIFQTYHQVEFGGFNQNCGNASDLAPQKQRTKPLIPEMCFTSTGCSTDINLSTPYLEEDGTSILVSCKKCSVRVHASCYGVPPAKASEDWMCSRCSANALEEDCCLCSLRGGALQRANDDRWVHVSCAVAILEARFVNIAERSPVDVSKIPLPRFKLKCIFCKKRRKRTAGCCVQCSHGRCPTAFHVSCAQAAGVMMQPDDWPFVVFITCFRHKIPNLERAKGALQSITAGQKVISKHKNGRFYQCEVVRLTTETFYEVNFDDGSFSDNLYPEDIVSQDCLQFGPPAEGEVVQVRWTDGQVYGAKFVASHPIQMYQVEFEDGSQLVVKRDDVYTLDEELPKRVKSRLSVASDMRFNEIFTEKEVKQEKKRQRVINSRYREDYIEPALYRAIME
Sfp inh – qHTS Assay for Inhibitors of Bacillus subtilis Sfp phosphopantetheinyl transferase (PPTase). Biochemical Sfp PPTase activity, qHTS. 310,000 tested, 3.5% active. Potency, µM, usual class: inhibitors. 4'-phosphopantetheinyl transferase ffp (Bacillus subtilis), Q9F4F7;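 further: the enzyme is Sfp with the accession as filed and its product quenches rhodamine fluorescence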
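After 15 min at room temperature with compound, 15 nM Sfp received 5 uM rhodamine-CoA plus 12.5 uM BHQ-2-ybbR (50 mM Hepes pH 7.6, 10 mM MgCl2). Rate came from the fluorescence difference over 30 min, ex 525/em 598 nm.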
G9a block – qHTS Assay for Inhibitors of Histone Lysine Methyltransferase G9a. AID 504332, 2011. 350,000 tested, 8.8% active. G9a H3K9 monomethylation, AlphaScreen, 2 h. Potency, µM (top dose mostly 102 µM), most hits filed as inhibitors. Histone-lysine N-methyltransferase EHMT2 (Homo sapiens), Q96KQ7; further: nearly all actives have a fitted effect of over 75% in size
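AlphaScreen read-out: biotin-H3K9 peptide (500 nM) methylation by 20 nM enzyme with 20 uM SAM, 2 h at room temperature after 15 min compound preincubation; anti-monomethyl H3K9 antibody plus donor/acceptor beads, 10 min dark.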
HP1b chromo inh – HTS for Inhibitors of HP1-beta Chromodomain Interactions with Methylated Histone Tails; AID 540317, 2011; Potency, µM (series often up to 114 µM), most hits filed as inhibitors; AlphaScreen HP1-beta / biotin-H3K9me3 peptide binding; 390,000 tested, 0.56% active; Chromobox protein homolog 1 (Homo sapiens), P83916; further: nearly all actives have a fitted effect of over 70% in size
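Compound inhibition of the preformed complex between 50 nM HP1-beta and 50 nM biotinylated H3K9me3 peptide was read by AlphaScreen. Buffer was PBS pH 7.4 with 0.01% Tween-20. Incubations ran 30 min at room temperature, with 10 ug/mL donor/acceptor beads.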
Numbers stand for hits; - = inactive; ? = inconclusive; . = no result given; [ ] = dose if it differs, or a comment. The call rests on the fitted dose curve; in most records, active means well fitted curve in the direction sought with a large enough effect; inconclusive means small, poorly fitted or top-dose-only effect, or another doubt; inactive means no such curve, though single readings can be large; an effect the other way counts as inactive or inconclusive.

SMILES	L3MBTL1 inh	BAZ2B block	JMJD2A Tudor	Sfp inh	G9a block	HP1b chromo inh
O=C(Nc1ccc(N2CCC(N3CCCCC3)CC2)c(C(=O)O)c1)c1ccc(Br)cc1	.	79µM	?	.	-	-
Cn1cc(S(=O)(=O)N2CCCCCC2)cc1C(=O)NCc1ccc(F)cc1	.	-	-	.	-	-
NOCc1ccccc1	.	.	.	-	.	.
CCOCC(=O)Nc1nc(-c2ccccc2)c(CC)s1	.	-	-	-	35µM	-
Cc1cc2c(C)nc(N/N=C/c3ccc(F)cc3)nc2o1	-	-	-	-	-	-
COc1cc(S(=O)(=O)Nc2ccc(C(=O)NCC(=O)O)cc2)ccc1NC(C)=O	-	-	-	-	50.1µM	-
CC(C)OC(=O)C1OC1(C)c1ccccc1 (stereo unspecified)	.	.	-	.	.	-
CCCCCC(O)c1ccc([C@H]2CCC(=O)[C@@H]2CCCCCCC(=O)O)cc1 (stereo partly specified)	.	.	.	-	.	.
COc1cc(C(=O)NC(=S)Nc2ccc(Cl)cn2)cc(OC)c1OC	.	-	15.8µM	-	-	-
COc1ccc(NC(=O)c2c(NCc3cccc(OC)c3)sc3c2CCCC3)cc1	.	-	?	.	?	-
N#Cc1nc(-c2ccco2)oc1N1CCOCC1	-	-	-	-	-	-
CCN(CC(=O)Nc1c(F)cccc1F)C(=O)c1cnccn1	-	-	-	.	-[0.501 µM]	-
COc1ccc(C)cc1Nc1n[n+](-c2ccccc2)c(-c2cc(OC)c(OC)cc2Br)s1	-	50µM	?	-	40µM	-
COc1ccc(-n2nnnc2SCC(=O)N2CCN(C(=O)c3ccco3)CC2)cc1OC	.	-	?	-	-	-
CC(=O)c1c(C)[nH]c(C(=O)Nc2nccs2)c1C	.	?	22µM	-	-	-
O=CN/N=C/c1c(O)ccc2ccccc12	-	-	-	-	-	-
COc1ccc(CCNC(=O)C(C(=O)c2ccccc2)n2cc(Cl)ccc2=O)cc1OC (stereo unspecified)	-	-	-	-	50µM	-
COc1cccc(C2C(C(=O)Nc3ccccc3OC)=C(C)Nc3nc(-c4ccco4)nn32)c1 (stereo unspecified)	.	-	?	.	-	-
O=C(CC1SC(=Nc2ccccc2)N(CCc2c[nH]c3ccccc23)C1=O)Nc1ccccc1F (stereo unspecified)	-	?	?	?	?	-
CC1(C)CCC=[N+]1[O-]	.	.	.	.	-[12.7 µM]	.
CN(C)CCN1C(=O)C(O)=C(C(=O)c2cc3ccccc3o2)C1c1ccc(N(C)C)cc1 (stereo unspecified)	-	?	?	-	50.1µM	-
Cc1cc(N2CCN(C)CC2)nc2ccc(NC(=S)N3CCC4(CC3)OCCO4)cc12	.	-	-	-	44.7µM	-
CCCCC(=O)NC(=S)NNC(=O)CCc1ccccc1	.	-	-	-	32µM	-
O=C(Cn1sc2ccccc2c1=O)NC12CC3CC(CC(C3)C1)C2	.	11.2µM	2.82µM	2.51µM	?	?
O=[N+]([O-])c1ccc(C=NNc2ccc(S(=O)(=O)O)cc2)cc1	.	.	79µM	.	.	-
Cc1c(NS(=O)(=O)c2cc(C(=O)NCCN(C)C)ccc2Cl)c(=O)n(-c2ccccc2)n1C	.	79µM	?	-	?	-
COc1cc(/C=C/C(=O)c2c(O)cc(C)oc2=O)cc(OC)c1O	.	?	-	-	44.7µM	-
O=C(CC1C[C@H](C(=O)N2CCCCC2)[C@@]2(CCc3ccccc3)c3[nH]c4ccccc4c3CCN2C1=O)NCCc1ccccn1 (stereo partly specified)	.	.	?	.	.	-
